Assay outcomes as filed in PubChem.
Shown are actives, neighbours in structure and some others; about 8.7% of the full set was active somewhere.
TNAP act DEA: activates human TNAP at intermediate phosphate acceptor concentration | activation factor at 20 µM | purified TNAP, CDP-star luminescence, 100 mM DEA, 30 min; active compounds read high; scale: 0 levamisole-inhibited, 1 vehicle-only enzyme | P05186 | 64,000 tested, under 10 active;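 active = activation factor of at least 2 at 20 µM, relative to controls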
PostGolgi ctrl: yeast control strain growth, post-Golgi counter-screen; efflux-deficient yeast background strain, growth absorbance A615, 16 h; inhibition, % at 10 µM; 98,000 tested, 5% active; AID 738
PostGolgi yeast: growth inhibition of a yeast mutant, post-Golgi transport screen; post-Golgi transport phenotypic cell assay; inhibition, % at 10 µM; 98,000 tested, 0.9% active; AID 739;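 also: yeast cells grown in 1536-well plates; yeast grown about 18 h at 30C before absorbance read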
Smad3 FoxH1 inh: inhibitors of human Smad3 transcription factor binding; 88,000 tested, 0.29% active; P84022; inhibition, % at 25 µM; TR-FRET Smad3/Dy647-FoxH1 peptide binding, europium anti-His; AID 630;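 active = compounds that reduce the energy-transfer binding signal between the protein and its labelled peptide by more than half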;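 also: 0% = Smad3 plus labelled peptide maximal FRET and 100% = peptide-only background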
Cav3 T inh: human Cav3.2 channel inhibition, primary screen. 100,000 tested, 4% active. AID 449739. B-score at 10 µM. O95180. Cav3.2-expressing cells, Fluo-4 calcium fluorescence FDSS; active compounds read low;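 active = single-dose well whose peak fluorescence ratio is a statistical outlier from its plate by either plate-standardised score or position-corrected B-score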
DAT uptake mod: modulates human dopamine transporter uptake under cocaine. B-score at 10 µM. LLC-PK1 hDAT cells, [14C]-dopamine uptake with cocaine IC80; actives deviate in either direction. 110,000 tested, 1.3% active. Q01959;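 active = Z score or B-score, a plate-position-corrected score, falls beyond the plate's 99.7% confidence bounds, in either direction; inactive = both scores lie inside the 99.7% bounds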;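 also: scored against the spread of the other compound wells on the same plate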
Target sequence (Q01959 whole entry, looked up): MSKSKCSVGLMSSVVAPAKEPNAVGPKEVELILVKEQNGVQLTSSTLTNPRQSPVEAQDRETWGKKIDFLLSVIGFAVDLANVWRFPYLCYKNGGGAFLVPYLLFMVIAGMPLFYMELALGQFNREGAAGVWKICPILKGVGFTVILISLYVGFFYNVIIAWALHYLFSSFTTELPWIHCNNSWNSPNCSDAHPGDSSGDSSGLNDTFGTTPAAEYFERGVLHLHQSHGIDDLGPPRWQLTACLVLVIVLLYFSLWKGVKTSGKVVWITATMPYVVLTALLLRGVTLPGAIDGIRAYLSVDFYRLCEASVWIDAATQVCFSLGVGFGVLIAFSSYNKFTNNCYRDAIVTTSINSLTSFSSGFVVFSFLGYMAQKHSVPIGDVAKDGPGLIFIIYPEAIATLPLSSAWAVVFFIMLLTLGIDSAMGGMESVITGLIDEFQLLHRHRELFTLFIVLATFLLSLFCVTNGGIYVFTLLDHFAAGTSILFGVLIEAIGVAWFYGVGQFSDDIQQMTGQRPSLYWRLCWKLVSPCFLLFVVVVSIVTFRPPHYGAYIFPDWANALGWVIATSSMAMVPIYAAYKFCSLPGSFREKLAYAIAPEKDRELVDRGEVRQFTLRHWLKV
* hit, by the source's call; . = no result shown. Rule as the data show it, unless noted: active = inhibition above about 30%; inactive = the rest.

SMILES | TNAP act DEA | PostGolgi ctrl | PostGolgi yeast | Smad3 FoxH1 inh | Cav3 T inh | DAT uptake mod
Cn1cccc1Cc1nnc(SCC(=O)NCc2ccc(F)cc2)n1-c1ccc(F)cc1 | 1 | . | . | -3.8 | -4.1 | -0.264
CCN(CC)C(=O)Cn1ncc2c1-c1ccccc1OC2 | 0.9 | 2.4 | 1.7 | 11.6 | 0.88 | -0.208
CCOC(=O)C1CN(S(=O)(=O)c2ccc(C)cc2)CCN1S(=O)(=O)c1ccc(C)cc1 (configuration not stated) | 0.9 | 7.2 | 3.1 | 2.5 | 0.186 | -0.0176
CCOCCCNC(=O)c1cn(C)c2ccc(S(=O)(=O)N(C)C3CCCCC3)cc2c1=O | 0.9 | 8.2 | -0.5 | 8.6 | . | .
O=C(NC12CC3CC(CC(C3)C1)C2)c1ccc(S(=O)(=O)N2CCOCC2)cc1 | 0.9 | 23.7 | -8.4 | . | . | 2.52*
COc1ccc(C)cc1NC(=O)CSc1nnc(COc2ccccc2)n1Cc1ccco1 | 0.9 | 25.0 | 13.8 | -3.8 | . | .
Cc1[nH]nc2c1C(=O)CC(C)(C)C2 | 0.5 | 4.6 | 1.9 | 1.2 | . | -1.28
CCc1ccc(C2CC(c3ccc(C)cc3)Nc3nc(N)nn32)cc1 (configuration not stated) | 0.9 | 7.5 | -2.0 | -0.9 | -0.0281 | -2.45*
O=C(NC1CCCC1)c1cccc(S(=O)(=O)N2CCCCC2)c1 | 0.9 | 22.8 | -6.7 | 1.8 | . | 0.0112
CCCC(c1nnnn1Cc1ccc(OC)cc1)N1CCN(c2ccccc2OC)CC1 (configuration not stated) | 0.8 | 13.4 | -5.6 | -7.4 | -5.14* | 0.644
Cc1ccc(NC(=O)CSc2nnc(CCNC(=O)OC(C)(C)C)o2)c(C)c1 | . | 34.9* | -2.0 | -5.0 | 0.944 | -0.0936
COC(=O)CCN(C(C)=O)c1ccc(N)cc1 | 0.9 | 40.1* | -7.1 | 4.0 | -0.2 | 0.0161
Cc1ccc(C)c(NS(=O)(=O)c2cc(C(=O)Nc3cccc(N(C)S(C)(=O)=O)c3)ccc2C)c1 | . | 2.2 | 1.7 | . | -4.45* | 1.11
CCOC(=O)c1cnc(SCc2ccc(C(C)(C)C)cc2)nc1N | . | 2.2 | -7.3 | -12.6 | -7.2* | -0.248
Cc1ccccc1-c1nc(CN2CCCC(C(=O)NCc3cccnc3)C2)c(C)o1 (configuration not stated) | 1 | 2.3 | 1.4 | 0.2 | 2.21 | 1.23
CC1(C)Cc2c(c(N3CCCC3)[nH]c(=S)c2C#N)CO1 | . | -0.3 | -14.8 | 15.9 | . | .
Cc1sc(NC(=O)c2ccco2)c(C(c2cccnc2)N2CCN(C)CC2)c1C (configuration not stated) | . | 15.4 | -3.9 | -0.2 | 1.07 | 1.18
O=C(CCCC(=O)N(CC(=O)NC1CCCC1)C1CCCC1)Nc1ccccn1 | 0.9 | 33.9* | -0.2 | 3.6 | 0.284 | 0.366
Cn1c(-c2ccc3c(c2)OCO3)cnc1NC(=O)CCC(=O)NCCc1ccccc1 | 0.9 | 34.2* | -4.2 | 10.6 | -1.96 | 2.09
O=C(CN1C(=O)CCC1=O)Nc1nc(-c2ccccn2)cs1 | 15.4* | 10.0 | 3.1 | -1.8 | . | -0.277
COc1ccc(N2CCN(C(=O)CSc3ccccc3)CC2)cc1 | 0.9 | 13.0 | -12.3 | 7.5 | -0.254 | -0.728
O=C(NC1CC1)c1c[nH]c2ccc(S(=O)(=O)Nc3cccc(C(F)(F)F)c3)cc2c1=O | 0.9 | -2.3 | -0.2 | -2.1 | -5.6* | 0.0102
CCOC(=O)Cc1ccc(NC(=O)c2ccc(C(C)(C)C)cc2)cc1 | . | 14.0 | -13.2 | 25.8 | -8.09* | -0.331
CCOc1ccc(C2=NNC(c3cccs3)=Nc3ccc(OC)cc32)cc1 | . | . | . | 0.0 | -4.9* | 0.673
CCNC(=O)c1ccc(-n2nc(C(F)(F)F)c3c2CCCC3)cc1 | . | 9.3 | -1.2 | . | -3.85 | -0.83
SMILES | TNAP act DEA | PostGolgi ctrl | PostGolgi yeast | Smad3 FoxH1 inh | Cav3 T inh | DAT uptake mod
Nc1nc(-c2cccc([N+](=O)[O-])c2)cc(-c2cc(-c3cccc([N+](=O)[O-])c3)nc(N)n2)n1 | . | . | . | 5.6 | . | .
CCn1c2ccccc2c2cc(NC(=O)CSc3nnc(-c4ccc(OC)c(OC)c4)n3N)ccc21 | . | 13.3 | -1.8 | 18.4 | -0.324 | -0.0578
O=C(CSc1nc2ccccc2[nH]1)N1CCN(c2ccc(F)cc2)CC1 | 1 | -0.6 | -3.9 | 5.8 | -2.22 | 0.835
COc1cc(NC(=O)CN2CCN(S(=O)(=O)c3ccc(C(C)C)cc3)CC2)cc(OC)c1 | 1 | 20.5 | -3.1 | . | -4.21* | 0.007
COc1ccc(/C=N/NC(=O)Cc2csc(Nc3cccc(C(F)(F)F)c3)n2)cc1C | . | 20.2 | 9.2 | . | -3.94* | 2.95
C=CCNC(=O)CNS(=O)(=O)c1ccc(F)cc1 | 0.9 | -0.3 | 0.7 | -1.0 | 0.63 | -1.01
O=C(NCc1ccco1)c1ccccc1Nc1ccc(F)cc1 | 0.9 | 31.7* | -4.9 | 5.7 | -6* | 0.237
O=c1[nH]c(NCCO)nc2c1C1(CCCC1)Cc1ccccc1-2 | . | 14.6 | -1.2 | -1.9 | -4.13* | 0.0771
C#CCN(C)CC/C=C1\c2ccccc2CSc2ccccc21 | . | . | . | 0.3 | -0.712 | 0.143
O=C(CNCCC1=CCCCC1)Nc1ccc(N2CCCCCC2)cc1 | . | 99.7* | -1.2 | 0.9 | -5.06* | 1.48
COc1ccc(C2NCCc3cc(OC)c(OC)cc32)cc1OC (configuration not stated) | 0.9 | . | . | 4.5 | 0.0131 | 0.293
O=C(CN1C(=O)C2CC=CCC2C1=O)Nc1nnc(SCc2ccc(Cl)cc2)s1 (configuration not stated) | . | 14.6 | -5.0 | -6.4 | -4.47* | 0.371
Cc1cc(N2CCCc3ccccc32)n2ncnc2n1 | 1 | 13.7 | 1.0 | 1.8 | -0.132 | -0.729
NCCNC(=S)S | . | . | . | 57.0* | . | .
Cc1cccc(NCN2C(=O)C3C4C=CC(C4)C3C2=O)c1 (configuration not stated) | . | 33.2* | 21.3 | 18.8 | 0.148 | 0.207
Cc1nc(NCCNC(=O)c2ccco2)c2c(C)c(C)sc2n1 | 0.8 | 0.1 | -2.3 | 1.7 | 2.49 | -0.359
O=C(N/C(=C/c1ccc(Cl)cc1)c1nc2ccccc2[nH]1)c1ccco1 | . | -3.2 | 23.4 | . | . | .
O=c1[nH]c2ccc(Cl)cc2c(-c2ccccc2)c1N1CCOCC1 | 0.9 | 28.5 | -2.4 | 3.1 | -0.00654 | 0.273
Cc1c(C(=O)Nc2ccc(Oc3ccccc3)cc2)sc2nc3n(c(=O)c12)CCC3 | . | 30.9* | 15.0 | 6.8 | -0.0409 | 0.413
CC(C)Cc1cc(C(=O)Nc2c(F)cc(F)cc2Br)no1 | 0.7 | 6.2 | 3.5 | . | -0.423 | 6.5*
CCCN1C(=O)/C(=C/C=C2\N(CC)c3ccccc3C2(C)C)SC1=S | . | 5.1 | -1.7 | . | -4.5* | -1.31
CN1C(=O)NC(c2ccccc2)C2=C1CN(Cc1ccccc1)C2=O (configuration not stated) | 0.9 | . | . | 7.7 | 1.16 | -0.795
CCOC(=O)N1CCC(NC(=O)c2cn(-c3ccc(OC)cc3)c(=O)c3ccccc23)CC1 | 1 | 13.0 | -7.1 | . | 0.854 | 2.23*
COc1cc(C(=O)N(C)c2nnc(-c3cccnc3)s2)cc(OC)c1OC | 0.9 | 6.3 | 0.5 | -2.1 | 0.353 | 0.0193
